Assay outcomes from PubChem BioAssay.
Shown are actives, neighbours in structure and some others; about 19% of the full set was active somewhere.
Pf growth 96h: Primary qHTS for delayed death inhibitors of the malarial parasite plastid, 96 hour incubation. Potency, µM (series often up to 28.7 µM), inactives show at the top dose activity change, negative = inhibition, usual class: inhibitors. P. falciparum luciferase reporter growth, 96 h. 320,000 tested, 6.9% active; note: potency is the fitted concentration of half-maximal effect; % is set by controls: 0 for no effect and ±100 for the full control effect
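Two parasite generations (96 h, 37 C, 5% CO2) of compound exposure in infected erythrocytes (0.05% parasitemia, 2% hematocrit). Luciferase-reporter P. falciparum; decreased luminescence indicates inhibited growth, aimed at apicoplast-acting delayed death.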
Pf growth 48h: Primary qHTS for delayed death inhibitors of the malarial parasite plastid, 48 hour incubation; P. falciparum luciferase growth in erythrocytes, 48 h; Potency, µM (series often up to 28.7 µM), inactives show at the top dose activity change, negative = inhibition, hits mostly inhibitors; 310,000 tested, 5.9% active; AID 504832, 2011; note: potency is the fitted concentration of half-maximal effect; % is set by controls: 0 for no effect and ±100 for the full control effect
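Luciferase-expressing P. falciparum in infected erythrocytes (2% hematocrit, 0.1% parasitemia final) in RPMI 1640/0.5% Albumax were exposed to compound for 48 hours at 37 C, 5% CO2; growth read as luminescence.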
Marburg entry inh: qHTS for inhibitors of binding or entry into cells for Marburg Virus | Marburg virus pseudotyped entry inhibition, cell reporter | Potency, µM (series often up to 37.8 µM), for inactives: at the top dose activity change, negative = inhibition, hits mostly inhibitors | 300,000 tested, 1.8% active | AID 540276, 2011; calls by dose curve; tested in HEK293 cells; note: potency is the fitted concentration of half-maximal effect; % is set by controls: 0 for no effect and ±100 for the full control effect
Shiga toxin inh: A qHTS for Small Molecule Inhibitors of Shiga Toxin | Vero cells, Shiga toxin protein synthesis inhibition reporter | inhibition, % at 38.7 µM | 290,000 tested, 9.2% active; in the data active = inhibition mostly above about 28%, no sharp cut-off; inactive = mostly below about 43%; note: 0% is about no effect
CHX counter: Cycloheximide Counterscreen for Small Molecule Inhibitors of Shiga Toxin. cell reporter, cycloheximide protein synthesis inhibition counterscreen. max response, %. 300,000 tested, 12% active; in the data active = max response mostly above about 13%, no sharp cut-off; inactive = mostly below about 14%; note: read at 38.3 µM for the half of the compounds with a filed dose; 0% is about no effect
Lassa entry inh: qHTS for Inhibitors of binding or entry into cells for Lassa Virus. Lassa virus pseudotype entry inhibition, cell reporter. Potency, µM (series often up to 37.9 µM), inactives show at the top dose activity change, negative = inhibition, hits mostly inhibitors. 300,000 tested, 1.2% active; calls by dose curve; tested in HEK293 cells; note: potency is the fitted concentration of half-maximal effect; % is set by controls: 0 for no effect and ±100 for the full control effect; nearly all actives have a fitted effect of over 50% in size
An asterisk follows results filed as active; ! = not active in a repeat; [ ] = another dose, or the depositor's remark. Unless noted, calls come from the whole dose curve; as a rule, active = well fitted inhibition curve with a large enough effect; inconclusive = small, poorly fitted or top-dose-only effect, or another doubt; inactive = no such curve, though single readings can be large or run the other way.

For O=[N+]([O-])c1nn(-c2ccccc2)n(O)c1=NCc1ccc2c(c1)OCO2 the results were Pf growth 96h inconclusive, Pf growth 48h -24%, Marburg entry inh 10%, Shiga toxin inh 54*, CHX counter 30* and Lassa entry inh 4%.
Cc1cccc(CN2CCN(CC(=O)NCc3ccc(Cl)cc3)C2=O)c1 was read as Marburg entry inh -4%[46.1 µM] and Lassa entry inh -13%[46.1 µM].
Screening O=C(NNC(=O)C1CC2CCC1C2)c1sc2ccccc2c1Cl (centres undefined) returned Pf growth 96h 47%, Pf growth 48h 85%, Marburg entry inh 22%, Shiga toxin inh 85*, CHX counter 54* and Lassa entry inh -5%.
O=C(Nc1ccc(N2CCCCC2)cc1)c1ccc2c(c1)OCCO2 was read as Pf growth 96h 107%, Marburg entry inh inconclusive, Shiga toxin inh 75*, CHX counter 35* and Lassa entry inh inconclusive.
Screening CCc1nc(SCc2ccc([N+](=O)[O-])cc2)n[nH]1 returned Pf growth 96h inconclusive, Pf growth 48h 58%, Marburg entry inh 6%, Shiga toxin inh 76*, CHX counter 36* and Lassa entry inh 15%.
For O=C(NN1C(=O)c2ccccc2C1=O)c1ccc2c(c1)C(=O)N(CC1CCCO1)C2=O (centres undefined) the results were Pf growth 96h 62%, Pf growth 48h 45%, Marburg entry inh inconclusive, Shiga toxin inh 44*, CHX counter 19* and Lassa entry inh 11%.
`CCOC(=O)/C(C#N)=C/c1ccc(OCC(=O)Nc2ccc(OC)cc2)c(OC)c1` gave Pf growth 96h inconclusive, Pf growth 48h -28%, Marburg entry inh -19%, Shiga toxin inh 12, CHX counter 0 and Lassa entry inh 2%.
Screening Cc1cccc(/C(N)=N/OC(=O)c2ccc3c(c2)OCO3)c1 returned Pf growth 96h inconclusive, Pf growth 48h -58%, Marburg entry inh inconclusive, Shiga toxin inh 43*, CHX counter 42* and Lassa entry inh inconclusive.
For N#Cc1ccc(COC(=O)c2cc(=O)c3ccccc3o2)cc1 the results were Pf growth 96h 10%, Pf growth 48h 28%, Shiga toxin inh -5 and CHX counter 2.
For Cc1ccc(-n2nc3c(=O)n(CC(=O)NC4CCCCCC4)nc(C)c3c2C)cc1 the results were Pf growth 96h 13µM*, Pf growth 48h 15%, Marburg entry inh 9%[46.1 µM], Shiga toxin inh -4, CHX counter 5 and Lassa entry inh -12%[46.1 µM].
Screening Cc1ccc(NC(=O)COC(=O)C2CSC3(C)CCC(=O)N23)cc1S(=O)(=O)N1CCOCC1 (centres undefined) returned Pf growth 96h -17%, Pf growth 48h -4%, Shiga toxin inh -13 and CHX counter 9.
COc1cc(C(=O)c2ccccc2Cl)c([N+](=O)[O-])cc1OC was read as Pf growth 96h 14%, Pf growth 48h -3%, Shiga toxin inh -22 and CHX counter -4.
Cc1nc(SCc2ccc(C#N)cc2)n[nH]1 was read as Pf growth 96h 13µM*, Pf growth 48h 6% and CHX counter 18*.
Screening COc1ccc(/C=N/Nc2ccc(C(=O)O)cc2)cc1Br returned Pf growth 96h inconclusive, Pf growth 48h inactive, Marburg entry inh 3.2µM*, Shiga toxin inh 0, CHX counter 9 and Lassa entry inh inconclusive.
`C=C1C(=O)C2=CC1CCC(=O)C1(C)CCC(OC(C)=O)C(C)(C)C1CC2O` (centres undefined) gave Marburg entry inh inconclusive and Lassa entry inh 13µM*.
Screening Cc1[nH]c2ccccc2c1C(=O)CN1CCN(C/C=C/c2ccccc2)CC1 returned Pf growth 96h inconclusive, Pf growth 48h 8.3µM*, Marburg entry inh inconclusive, Shiga toxin inh 16, CHX counter -1 and Lassa entry inh inconclusive.
`CCCN1C2CCCC1CC(NC(=S)NCCCOCC)C2` (centres undefined) gave Pf growth 96h inconclusive, Pf growth 48h -21%, Marburg entry inh inconclusive, Shiga toxin inh -34, CHX counter -4 and Lassa entry inh -9%[46.1 µM].
Cc1ccc(NC(=O)c2c(F)cccc2Cl)cc1NS(C)(=O)=O was read as Pf growth 96h 36%, Pf growth 48h 16%, Marburg entry inh -8%, Shiga toxin inh 9, CHX counter -4 and Lassa entry inh inconclusive.
For COc1cccc(C(=O)NCC(c2cccnc2)N2CCN(c3ccccc3OC)CC2)c1 (centres undefined) the results were Pf growth 96h inconclusive, Pf growth 48h 12µM*, Shiga toxin inh 6 and CHX counter -3.
Screening C=CCNCCOc1cccc(Br)c1 returned Pf growth 96h 6%, Pf growth 48h -5%, Marburg entry inh -6%, Shiga toxin inh -5, CHX counter -3 and Lassa entry inh -1%.
